Structures are written as SMILES. The source made the active and inactive calls. How the source made its calls: active means hit-call score of the fitted dose curve at least 0.9, where 1 is the maximum; inactive means score below 0.9.

Read-out in test [1]: Epidermal growth factor receptor (EGFR), EGFR (gene 1956)
Put plainly: BSK_hDFCGF_EGFR: BioMAP Diversity Plus: hDFCGF Assay for Epidermal growth factor receptor (EGFR) Biomarker Activity (AID 2283057). Conditions: primary human foreskin fibroblasts; actives raise or lower the signal. The gist of the method:
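Dosing human primary skin fibroblasts, then measuring surface EGFR by ELISA at 24 h, gives the endpoint; gains and losses relative to DMSO were fitted in both directions.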

Read-out in test [2]: Interleukin-8 (IL8), CXCL8 (gene 3576)
Description: BSK_hDFCGF_IL8: BioMAP Diversity Plus: hDFCGF Assay for Interleukin-8 (IL8) Biomarker Activity (AID 2283058). The following applies: primary human foreskin fibroblasts; actives raise or lower the signal. The gist of the method: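 Cells used are human skin primary fibroblasts. Chemical is added, cultures run 24 h, then IL-8 is quantified by ELISA, and gain or loss versus DMSO control is fitted in both directions.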

A short description of test [3]: BSK_hDFCGF_Proliferation: Cell Proliferation Assessment in the BioMAP Diversity Plus: hDFCGF Assay (AID 2283059).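 Further: curves fitted for both rise and fall of signal versus DMSO baseline.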 Conditions: primary human foreskin fibroblasts. The gist of the method:
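This proliferation readout used SRB total-protein staining of human foreskin fibroblasts […], normalized to DMSO with bidirectional curve fitting.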

Test [4] is described as follows: BSK_hDFCGF_SRB: Viability Assessment in the BioMAP Diversity Plus: hDFCGF Assay (AID 2283061).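 Further: cells exposed to compound for 24 h before the read.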 The following applies: primary human foreskin fibroblasts. In outline:
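Readout is SRB absorbance at 560 nm, reflecting total protein in parallel cultures of human foreskin fibroblasts harvested 24 h after chemical dosing. Activity was fitted bidirectionally relative to DMSO.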

Read-out in test [5]: TIMP metallopeptidase inhibitor 1 (TIMP1), TIMP1 (gene 7076)
Put plainly: BSK_hDFCGF_TIMP1: BioMAP Diversity Plus: hDFCGF Assay for TIMP metallopeptidase inhibitor 1 (TIMP1) Biomarker Activity (AID 2283062). Conditions: primary human foreskin fibroblasts; actives raise or lower the signal. In outline: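 Human skin fibroblasts (primary), hDFCGF system; compound exposure 24 h; TIMP-1 by ELISA; bidirectional fit vs DMSO negative control; overt cytotoxicity by SRB in parallel wells.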

Read-out in test [6]: Vascular cell adhesion molecule 1 (VCAM1), VCAM1 (gene 7412)
Description: BSK_hDFCGF_VCAM1: BioMAP Diversity Plus: hDFCGF Assay for Vascular cell adhesion molecule 1 (VCAM1) Biomarker Activity (AID 2283065). The following applies: primary human foreskin fibroblasts; actives raise or lower the signal. The gist of the method:
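Human foreskin fibroblast primary cells, chemical exposure 24 h; VCAM-1 by ELISA; bidirectional fit, DMSO = negative control/baseline.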

Read-out in test [7]: Plasminogen activator inhibitor-1 (PAI1), SERPINE1 (gene 5054)
Description: BSK_hDFCGF_PAI1: BioMAP Diversity Plus: hDFCGF Assay for Plasminogen activator inhibitor-1 (PAI1) Biomarker Activity (AID 2283066). The following applies: primary human foreskin fibroblasts; actives raise or lower the signal. In outline:
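Fibroblasts from human foreskin were treated with test chemical. After 24 h, PAI-1 was measured by ELISA. Activity was fitted in both directions relative to DMSO.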

Read-out in test [8]: Intercellular Adhesion Molecule 1 (ICAM1), ICAM1 (gene 3383)
Put plainly: BSK_KF3CT_ICAM1: BioMAP Diversity Plus: KF3CT Assay for Intercellular Adhesion Molecule 1 (ICAM1) Biomarker Activity (AID 2283067). Conditions: primary human keratinocytes with fibroblasts; actives raise or lower the signal. In outline: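 ICAM-1 levels are measured by ELISA 24 h after dosing a primary human co-culture of keratinocytes and foreskin fibroblasts. Activity in either direction is fitted relative to DMSO vehicle.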

Read-out in test [9]: Interferon-gamma inducible Protein 10 (IP10), CXCL10 (gene 3627)
Description: BSK_KF3CT_IP10: BioMAP Diversity Plus: KF3CT Assay for Interferon-gamma inducible Protein 10 (IP10) Biomarker Activity (AID 2283068). The following applies: primary human keratinocytes with fibroblasts; actives raise or lower the signal. The gist of the method: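 Signal is secreted/surface IP-10 by ELISA in a human primary skin co-culture of keratinocytes and foreskin fibroblasts, taken 24 h post-dosing; DMSO served as negative control.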

The nature of test [10]: BSK_KF3CT_SRB: Viability Assessment in the BioMAP Diversity Plus: KF3CT Assay (AID 2283069).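 Further: read 24 h after compound addition; fitted for both signal gain and loss against DMSO baseline.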 Conditions: primary human keratinocytes with fibroblasts. In outline:
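Overt cytotoxicity is assessed as total protein by sulforhodamine B staining in parallel human skin co-cultures at 24 h after dosing. DMSO serves as negative control and baseline.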

Read-out in test [11]: TIMP metallopeptidase inhibitor 2 (TIMP2), TIMP2 (gene 7077)
Put plainly: BSK_KF3CT_TIMP2: BioMAP Diversity Plus: KF3CT Assay for TIMP metallopeptidase inhibitor 2 (TIMP2) Biomarker Activity (AID 2283071). The following applies: primary human keratinocytes with fibroblasts; actives raise or lower the signal. In outline: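 Chemicals were dosed onto human skin primary co-cultures of keratinocytes and foreskin fibroblasts, and TIMP-2 was measured by ELISA after 24 hours. Activity in either direction was fitted relative to DMSO.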

Read-out in test [12]: C-C motif chemokine 2 (Homo sapiens) (UniProt P13500)
Description: BSK_KF3CT_MCP1: BioMAP Diversity Plus: KF3CT Assay for Monocyte Chemoattractant Protein 1 (MCP1/CCL2) Biomarker Activity (AID 2283073). The following applies: primary human keratinocytes with fibroblasts; actives raise or lower the signal. The gist of the method: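 ELISA readout of MCP-1 after 24 h chemical dosing of a human skin primary co-culture of keratinocytes and foreskin fibroblasts. Activity was fitted in both directions against DMSO.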

Read-out in test [13]: Matrix Metallopeptidase 9 (MMP9), MMP9 (gene 4318)
Put plainly: BSK_KF3CT_MMP9: BioMAP Diversity Plus: KF3CT Assay for Matrix Metallopeptidase 9 (MMP9) Biomarker Activity (AID 2283074).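 On AC50: MMP9 protein level quantified by ELISA in the co-culture.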 The following applies: primary human keratinocytes with fibroblasts; actives raise or lower the signal. In outline: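 Values come from bidirectional fitting relative to DMSO of MMP-9 levels, which were measured by ELISA. Measurements were taken 24 h after chemical dosing of a keratinocyte and foreskin fibroblast co-culture.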

Read-out in test [14]: urokinase plasminogen activator (uPA), PLAU (gene 5328)
Put plainly: BSK_KF3CT_uPA: BioMAP Diversity Plus: KF3CT Assay for urokinase plasminogen activator (uPA) Biomarker Activity (AID 2283075). The following applies: primary human keratinocytes with fibroblasts; actives raise or lower the signal. The gist of the method:
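Values derive from bidirectional fitting against DMSO controls. Keratinocyte/foreskin fibroblast co-cultures received chemical; 24 h later uPA was detected by ELISA, with SRB total-protein staining in parallel wells for overt cytotoxicity.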

Read-out in test [15]: E-selectin (Homo sapiens) (UniProt P16581)
Put plainly: BSK_LPS_Eselectin: BioMAP Diversity Plus: LPS Assay for Eselectin Biomarker Activity (AID 2283077). The following applies: primary human HUVEC with PBMC; actives raise or lower the signal. In outline: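 Primary human vascular co-culture (endothelium plus PBMC) was dosed with chemical, then E-selectin quantified by ELISA at 24 h. Endpoint values derive from bidirectional curve fitting relative to DMSO.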

Read-out in test [16]: Interleukin-8 (IL8), CXCL8 (gene 3576)
Put plainly: BSK_LPS_IL8: BioMAP Diversity Plus: LPS Assay for Interleukin-8 (IL8) Biomarker Activity (AID 2283078). The following applies: primary human HUVEC with PBMC; actives raise or lower the signal. The gist of the method:
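Readout is IL-8 by ELISA, taken 24 h after compounds were added to LPS-stimulated endothelial/PBMC co-cultures. Both increases and decreases relative to DMSO control were scored through bidirectional fitting.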

Test [17] is described as follows: BSK_LPS_SRB: Viability Assessment in the BioMAP Diversity Plus: LPS Assay (AID 2283079).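 Further: total protein by sulforhodamine B absorbance as a cytotoxicity measure; measured one day after compound addition; fitted in both directions against DMSO so loss or gain of signal counts.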 Conditions: primary human HUVEC with PBMC. In outline: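 Readout is SRB absorbance at 560 nm (0.1% stain, TCA-fixed parallel cultures) as a total-protein cytotoxicity measure. Cells: primary human umbilical vein endothelium plus peripheral blood mononuclear cells, 24 h after chemical exposure; DMSO served as baseline.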

Read-out in test [18]: Interleukin-1 alpha (IL1a), IL1A (gene 3552)
Put plainly: BSK_LPS_IL1a: BioMAP Diversity Plus: LPS Assay for Interleukin-1 alpha (IL1a) Biomarker Activity (AID 2283080). The following applies: primary human HUVEC with PBMC; actives raise or lower the signal. The gist of the method:
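ELISA read-out of IL-1 alpha from a human primary vascular co-culture (endothelium plus PBMC) under LPS, sampled 24 hours post-dosing. Activity was fitted in both directions relative to DMSO controls.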

Test [19] can be described thus: BSK_LPS_PGE2: BioMAP Diversity Plus: LPS Assay for Prostaglandin E2 (PGE2) Biomarker Activity (AID 2283082).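 On AC50: secreted prostaglandin E2 measured by ELISA in LPS-stimulated co-culture.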 Conditions: primary human HUVEC with PBMC; actives raise or lower the signal. In outline:
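Compounds were added to the LPS co-culture of endothelium and PBMC, and PGE2 was measured by ELISA after 24 h. Responses in either direction were fitted with DMSO as baseline.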

Read-out in test [20]: Macrophage colony-stimulating factor (MCSF), CSF1 (gene 1435)
Put plainly: BSK_LPS_MCSF: BioMAP Diversity Plus: LPS Assay for Macrophage colony-stimulating factor (MCSF) Biomarker Activity (AID 2283083). The following applies: primary human HUVEC with PBMC; actives raise or lower the signal. In outline:
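ELISA readout of M-CSF after 24 h compound exposure in a human endothelial/PBMC co-culture. Activity, in either direction, is fitted relative to DMSO vehicle.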

E-selectin (Homo sapiens), sequence (P16581 whole entry, looked up): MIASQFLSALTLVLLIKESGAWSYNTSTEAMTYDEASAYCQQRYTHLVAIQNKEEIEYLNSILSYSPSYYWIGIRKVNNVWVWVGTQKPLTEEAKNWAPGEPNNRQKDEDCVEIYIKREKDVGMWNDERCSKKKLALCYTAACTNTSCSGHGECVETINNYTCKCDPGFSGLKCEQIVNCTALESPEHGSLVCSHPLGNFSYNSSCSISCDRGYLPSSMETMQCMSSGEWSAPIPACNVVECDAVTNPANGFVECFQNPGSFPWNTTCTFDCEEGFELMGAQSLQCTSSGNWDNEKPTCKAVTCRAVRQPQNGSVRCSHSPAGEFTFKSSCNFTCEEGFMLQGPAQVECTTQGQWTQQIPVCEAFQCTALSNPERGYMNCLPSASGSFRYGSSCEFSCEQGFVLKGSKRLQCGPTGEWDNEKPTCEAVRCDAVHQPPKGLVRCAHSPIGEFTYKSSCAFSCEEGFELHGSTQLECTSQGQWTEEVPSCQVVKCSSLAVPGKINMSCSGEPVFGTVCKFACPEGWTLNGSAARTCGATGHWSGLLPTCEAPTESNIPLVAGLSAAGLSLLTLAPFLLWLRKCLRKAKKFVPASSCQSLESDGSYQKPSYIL

For the compound `CC(C)CC(=O)CC(C)CC(C)C` (stereo not given), the outcome in test [1], in [2], in test [5], in [6], in test [9] and in test [16] was inactive. The outcome in [19] and in test [20] was inactive. The AC50 is 39.5 µM (active) in test [3]; 34.7 µM (active) in [4]; 32.2 µM (active) in [7]; 31.8 µM (active) in test [8]; 36.7 µM (active) in [10]; 32.2 µM (active) in test [11]. Also, the half-maximal activity concentration (AC50) was 37.1 µM (active) in test [12]; 36.4 µM (active) in test [13]; 30.4 µM (active) in test [14]; 29.6 µM (active) in test [15]; 31.7 µM (active) in test [17]; 35 µM (active) in test [18].

With `Sc1nc2ccccc2s1`, the outcome in test [1], in [2], in test [3], in test [4], in [5] and in [6] was inactive. Further, the result in test [7], in [8], in test [9], in test [10], in test [11] and in test [12] was inactive. Also, the outcome in test [13], in [14], in [15], in test [16], in [18] and in test [19] was inactive. For the same compound, the outcome in test [20] was inactive. For the same compound, the concentration at half-maximal activity (AC50) in [17] was 3.97 µM (active).

`CCC(C)=NO`: the result in [1], in [2], in [3], in test [4], in test [5] and in test [6] was inactive. The result in test [7], in test [8], in [9], in test [10], in test [11] and in [12] was inactive. Besides, the outcome in [13], in [14], in test [15], in test [16], in test [17] and in [18] was inactive. For the same compound, the result in test [19] and in test [20] was inactive.

`CCCCCCC(O)CCCCCCCCCCC(=O)OC` (stereo not given): the outcome in test [1], in test [2], in test [4], in test [5], in test [6] and in test [8] was inactive. Besides, the outcome in [9], in test [10], in test [11], in test [12], in [13] and in [14] was inactive. Further, the result in test [15], in [16], in test [17], in [18] and in [20] was inactive. Moreover, the AC50 in test [3] is 4.09 µM (active); in test [7], 6.22 µM (active); in test [19], 1.73 µM (active).

With `COC(=O)/C=C\C(=O)OC`, the outcome in test [1], in test [2], in [3], in test [4], in test [5] and in test [6] was inactive. Also, the outcome in [7], in test [8], in [9], in test [10], in test [11] and in test [12] was inactive. Also, the result in test [13], in [14], in [15], in test [16], in test [17] and in test [18] was inactive. Moreover, the result in test [19] and in [20] was inactive.

Regarding `O=C(C(=O)c1ccccc1)c1ccccc1`, the result in test [1], in test [2], in test [3], in [4], in [5] and in [6] was inactive. In addition, the outcome in test [7], in test [8], in [9], in test [10], in [11] and in test [12] was inactive. For the same compound, the result in [13], in test [14], in [15], in test [17], in [18] and in [19] was inactive. Moreover, the result in test [20] was inactive. Further, the AC50 in test [16] was 0.0917 µM (active).

As to `CCCCCCCCCC/C=C/C1CC(=O)OC1=O` (stereo not given), the result in [1], in test [2], in [3], in [4], in [5] and in test [6] was inactive. Moreover, the result in [7], in [8], in [9], in test [10], in test [11] and in [12] was inactive. Also, the result in [14], in test [15], in test [16], in test [17], in test [18] and in test [19] was inactive. In test [20], the result was inactive. The AC50 in [13] was 27.7 µM (active).

In general, AC50 refers to the concentration giving half of the maximal activity seen.

Values taken from PubChem BioAssay (EPA / NIEHS).
